This note sets out measurements from PubChem BioAssay AID2685 (National Center for Advancing Translational Sciences (NCATS), 2010).

Structures are written as SMILES. Out of some 320,000 compounds screened, about 2,100 (0.66%) were called active. Roughly 53% stayed inconclusive and do not appear here. Calls follow the shape of the dose curve; as a rule, active = well fitted inhibition curve with a large enough effect in the signal ratio, with a control signal flat (not every such curve was filed as active); inconclusive = small, poorly fitted or top-dose-only effect, or effect the other way, or a change in a side signal; inactive = flat fitted curve, though single readings scatter; the % refers to the signal ratio. Only a selection was taken, and actives are over-represented in it overall.
Potency is read from the fitted curve at half-maximal effect.

This experiment in a line: qHTS Assay for Lipid Storage Modulators in Drosophila S3 Cells.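 As to cell number change: cells counted by Cell Tracker Red CMTPX staining in the red channel.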 As to lipid storage change, negative = inhibition: % is scaled to controls: 0 for no effect and ±100 for the full control effect. The conditions noted are these: BODIPY lipid droplet fluorescence, 18-24 h, cells fed with added oleic acid; cell number change: measured here: cell count max response; series mostly up to 46.1 µM; lipid storage change, negative = inhibition: at the top concentration. In short, it runs like this: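 Drosophila S3 cells got compounds at several concentrations plus oleic acid (400 uM solution). Laser-scanning cytometry with 488 nm excitation read lipid droplets at 500-530 nm and cells at 575-640 nm. Percent activity was relative to 20 uM Triacsin C.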
Consider `CCCCC(CC)CNC(=O)C(Cc1ccccc1)NS(=O)(=O)c1ccc2c(c1)CCC(=O)N2` (stereo not given), for which the “lipid storage change, negative = inhibition” value is 0.0744% (inactive) and the cell number change came to 9.41%.
With `O=C(Nc1ccc2nc3n(c(=O)c2c1)CCCCC3)c1ccccn1`, the “lipid storage change, negative = inhibition” value was 7.43% (inactive) and the cell number change came out at -14.9%.
With `Cc1ccccc1S(=O)(=O)Cc1ccc(C(=O)NCCCN2CCCC2)o1`, the “lipid storage change, negative = inhibition” value was 1.07% (inactive) and the cell number change was 13.9%.
Take `COc1ccc(O)c(-c2cc(-c3ccccc3[N+](=O)[O-])[nH]n2)c1`: the “lipid storage change, negative = inhibition” value is 7.36% (inactive) and the cell number change worked out at -1.9%.
As to `CC(C)CNC(=O)c1cccc2c1-c1ccccc1C2=O`, the “lipid storage change, negative = inhibition” value is 14.4% (inactive) and the cell number change is 24.1%.
With `O=C(Nc1cccc(C(F)(F)F)c1)c1cncs1`, the “lipid storage change, negative = inhibition” value was -24.4% (inactive).
On to `O=C(O)c1ccccc1C(=O)N1CC=C(c2ccccc2)CC1`, for which the “lipid storage change, negative = inhibition” value was -0.597% (inactive) and the cell number change is 1.73%.
As for `CC(OC(=O)CCCc1nc2ccccc2s1)C(N)=O` (stereo not given), the Potency was 23.1 µM (active) and the cell number change was 18.5%.
On to `COCCOC(=O)c1c(NC(=O)COC(=O)Cc2cccc(OC)c2)sc(C(N)=O)c1C`, for which the Potency is 6.51 µM (active).
`CCOc1ccccc1NC(=O)Cn1c(=O)oc2cc(Cl)ccc21`: the “lipid storage change, negative = inhibition” value was 6.22% (inactive) and the cell number change stood at 6.12%.
`Cc1ccc2nc(/C(C#N)=C\c3ccc([N+](=O)[O-])o3)[nH]c2c1`: the Potency is 6.51 µM (active) and the cell number change was -22.5%.
`COCc1cc(C)nc(SCC(=O)Nc2ccc(N3CCOCC3)cc2)c1C#N`: the “lipid storage change, negative = inhibition” value was 3.29% (inactive) and the cell number change was 5.82%.
On to `CC1CCCN(S(=O)(=O)c2ccc(NC(=O)CN3CCCCC3)cc2)C1` (stereo not given), for which the outcome was inactive and the cell number change came to -3.44%.
For `CC(C)c1ccc(/C=C2\SC(=S)N(CCC(=O)N3CCCCC3CCO)C2=O)cc1` (stereo not given), the outcome was inactive and the cell number change was -22.4%.
On to `Cc1onc(-c2ccncc2)c1C(=O)O`, for which the Potency was 20.6 µM (active) and the cell number change is -5.32%.
For `COCc1nnc(NC(=O)CSc2ccccc2)s1`, the “lipid storage change, negative = inhibition” value was 7.39% (inactive) and the cell number change stood at -1.84%.
`COc1ccc(OC)c(/C=C/C(=O)NCCc2nc3ccccc3[nH]2)c1`: the “lipid storage change, negative = inhibition” value was -16.4% (inactive) and the cell number change was found to be -6.41%.
On to `CCCc1ccc2oc(C(=O)N3CCN(c4cnccn4)CC3)c(C)c2c1`, for which the “lipid storage change, negative = inhibition” value was 0.562% (inactive) and the cell number change was determined as -14.5%.
For `COc1ccc(NC(=O)N2CCCC(CCC(=O)N(C)CCc3ccccn3)C2)cc1` (stereo not given), the “lipid storage change, negative = inhibition” value was 3.61% (inactive) and the cell number change was -4.81%.
On to `O=C(CCOc1ccccc1)Nc1ccc(S(=O)(=O)N2CCCC2)cc1`, for which the “lipid storage change, negative = inhibition” value was -4.91% (inactive) and the cell number change was -12%.
As for `CCOC1=C/C(=C/c2c(N)n3nc(CC(=O)N4CCCC4)sc3nc2=O)C=CC1=O`, the compound was called inactive and the cell number change turned out to be -5.2%.
Take `CCn1c(=O)n(CC)c2cc(N3CCCC3)c(NC(=O)c3cc(Cl)ccc3OC)cc21`: the Potency was 5.8 µM (active) and the cell number change was -12.8%.
For `CS(=O)(=O)N1CCC(C(=O)N2CCN(c3ccccc3F)CC2)CC1`, the result was inactive and the cell number change was determined as 9.98%.
For `COc1ccc(S(=O)(=O)N2CCc3ccccc3C2)cc1`, the “lipid storage change, negative = inhibition” value is -6.8% (inactive) and the cell number change was 4.92%.
Consider `Cc1ccc(OCc2cc(C(=O)N(C)Cc3cnn(-c4ccccc4C)c3)no2)cn1`, for which the Potency is 23.1 µM (active) and the cell number change worked out at -11.8%.
For the compound `CC(=O)N(CCCN(C)C)Cc1ccccn1`, the “lipid storage change, negative = inhibition” value was -10.4% (inactive) and the cell number change was 6.64%.
In the case of `COc1ccc(N(CC(=O)NCc2ccc3c(c2)OCO3)C(=O)c2csnn2)cc1`, the Potency is 1.16 µM (active) and the cell number change stood at -14.1%.
Regarding `CCN1CCN(CC(O)COCCOc2ccc(Br)cc2)CC1` (stereo not given), the “lipid storage change, negative = inhibition” value was -7.14% (inactive) and the cell number change is 4.7%.
For the compound `CCc1nnc(NC(=O)CSc2nccn2-c2cccc(C)c2)s1`, the “lipid storage change, negative = inhibition” value was 1.38% (inactive) and the cell number change was determined as 0.532%.
`CC(C)(C)c1csc(Sc2ncccc2[N+](=O)[O-])n1`: the “lipid storage change, negative = inhibition” value was -5.1% (inactive) and the cell number change was -11.2%.
In the case of `CCOc1cc(C(=O)N=c2sccn2C)ccc1OC(F)F`, the Potency is 11.6 µM (active) and the cell number change was found to be -22.3%.
Turning to `N/C(=N\OC(=O)c1cccc2ccccc12)c1cccnc1`, the compound was classed as inactive and the cell number change is 18.1%.
Regarding `O=C(Cn1ccc(C(F)(F)F)n1)N/N=C/c1ccc2c(c1)OCO2`, the “lipid storage change, negative = inhibition” value was 11.3% (inactive) and the cell number change is 4.92%.
For the compound `COc1cc2c(cc1OC)C(COc1ccc(F)cc1)N(C(C)=O)CC2` (stereo not given), the “lipid storage change, negative = inhibition” value is -27.7% (inactive) and the cell number change is -4.23%.
The corresponding values for `CC12CC(c3ccccc3O1)C(C(=O)N1CCOCC1)C(=O)N2` (stereo not given) are 1.33% (inactive) and -1.42%.
Turning to `C[C@@H](NC(=O)c1nc[nH]c1C(=O)N[C@@H](Cc1ccccc1)C(=O)OCc1ccccc1)c1ccccc1`, the “lipid storage change, negative = inhibition” value was -0.678% (inactive) and the cell number change was -24.1%.
The corresponding values for `COc1ccc(S(=O)(=O)N2CCCC(C(=O)NCc3ccc4c(c3)OCO4)C2)cc1` (stereo not given) are 11% (inactive) and 4.03%.
As to `COc1ccccc1-n1c(SCC(=O)N2CCCCC2)nc(O)c(Cc2ccccc2)c1=O`, the outcome was inactive and the cell number change worked out at -4.53%.
In the case of `COc1ccc(CCNC(=O)C2CCN(c3nccc(C)n3)CC2)cc1`, the “lipid storage change, negative = inhibition” value is 13.8% (inactive) and the cell number change was 5.66%.
Regarding `COc1cc(NC(=O)c2cc3ccccc3o2)ccc1NC(=O)c1ccco1`, the Potency was 0.58 µM (active) and the cell number change came to 2.99%.
On to `COc1cc(OC)cc(C(=O)NC(=S)NNC(=O)Cc2cccs2)c1`, for which the “lipid storage change, negative = inhibition” value is 14.8% (inactive) and the cell number change worked out at 0.453%.
For `CCOc1ccc(CC(C(=O)NN)C(=O)NN)cc1CN(C)C`, the Potency was 18.4 µM (active) and the cell number change was -6.71%.
For the compound `COc1ccc2nc(SCC(=O)NC3CCCCC3C)[nH]c2c1` (stereo not given), the Potency is 29.1 µM (active) and the cell number change was 1.48%.
Consider `Cc1cc(C)cc(N2CC(C(=O)Nc3cc(C)on3)CC2=O)c1` (stereo not given), for which the “lipid storage change, negative = inhibition” value was -6.62% (inactive) and the cell number change is -8.97%.
The corresponding values for `Cc1cccc(NC(=O)CCC(=O)N2CCOCC2)n1` are 6.69% (inactive) and -0.208%.
As to `O=C(NCCNc1nccc(C(F)(F)F)n1)c1cccc(C(F)(F)F)c1`, the “lipid storage change, negative = inhibition” value is 0.997% (inactive) and the cell number change was 8.97%.
Take `CCc1cccc(NC(=O)NC(=O)Cn2nnc(C(=O)OC)c2C(=O)OC)c1`: the compound was classed as inactive and the cell number change was 1.8%.
Take `COc1ccc(/C=C/C(=O)c2ccc([N+](=O)[O-])o2)cc1`: the “lipid storage change, negative = inhibition” value was -7.12% (inactive) and the cell number change was found to be 5.86%.
In the case of `O=C(c1ccc(S(=O)(=O)Nc2cccc(C(F)(F)F)c2)cc1)N1CCC1`, the “lipid storage change, negative = inhibition” value is 18.7% (inactive) and the cell number change was found to be 1.62%.
As to `O=[N+]([O-])c1cccc(/C=N/Nc2nc(NCc3ccccc3)nc(N3CCOCC3)n2)c1O`, the “lipid storage change, negative = inhibition” value is -7.86% (inactive) and the cell number change is 0.539%.
Turning to `CCOc1cc(/C=C/C(=O)O)ccc1OCc1ccccc1`, the “lipid storage change, negative = inhibition” value was 1.96% (inactive) and the cell number change stood at 8.37%.
